The record followed here is PubChem BioAssay (Tox21).

Several values for one entry are separate records, joined by “and”; a condition that tells them apart may be missing. Identical values can stand only once. Inconclusive results are not listed. A structure can be active in one record and inactive in another. Activity calls are given as the source filed them. Unless noted, calls follow the shape of the dose curve; as a rule, active = well fitted curve in the direction sought with a large enough effect in the repeat runs; inconclusive = weak or mixed curves; inactive = no such curve, though single readings can be large; an effect the other way counts as inactive or inconclusive.

Test [1] is described as follows: Human pregnane X receptor (PXR) small molecule agonists, qHTS cell viability counter screen (AID 1346977). Also: nearly all actives have a fitted effect of over 50% in size. Also: potency is read from the fitted curve at half-maximal effect. Put shortly:
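Measures live-cell protease fluorescence (CellTiter-Fluor) in PXR-Luc HepG2 cells treated 24hr with compounds at 37C. Cells had 5hr to attach before pin transfer of DMSO solutions.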
On the technique in general: qHTS replaces the single test concentration by a dilution series.

The nature of test [2]: Caspase-3/7 induction in HepG2 cells by small molecules, qHTS assay (AID 1346978). Also: nearly all actives have a fitted effect of over 15% in size. Also: potency is read from the fitted curve at half-maximal effect. Put shortly: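 Wild-type HepG2 cells, 2,000/well, settled 5 hr at 37 C and 5% CO2, then compound-treated for 17 hr; caspase-3/7 activity read by luminescent Caspase-Glo 3/7 after 30 min at room temperature.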
Test [3] can be described thus: Caspase-3/7 induction in CHO-K1 cells by small molecules, qHTS cell viability counter screen (AID 1346979). Also: nearly all actives have a fitted effect of over 35% in size. Also: potency is read from the fitted curve at half-maximal effect. In a few lines: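 In the same wells as the caspase read, viability of compound-treated wild-type CHO-K1 cells was assessed using CellTiter-Fluor, added after 16hr at 37C and measured by fluorescence following 1hr further incubation.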
Test [4] in a line: Caspase-3/7 induction in CHO-K1 cells by small molecules, qHTS assay (AID 1346980). Also: nearly all actives have a fitted effect of over 15% in size. Also: potency is read from the fitted curve at half-maximal effect. Put shortly:
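Wild-type CHO-K1 cells exposed to compounds for 17hr at 37 C, 5% CO2. Caspase-3/7 activity then measured by Caspase-Glo 3/7 luminescence after 30min at room temperature.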

Test [5] is described as follows: Caspase-3/7 induction in HepG2 cells by small molecules, qHTS cell viability counter screen (AID 1346981). Also: nearly all actives have a fitted effect of over 30% in size. Also: potency is read from the fitted curve at half-maximal effect. Put shortly: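 Cell viability is measured as a cytotoxicity counter screen alongside the Caspase-Glo 3/7 readout in identical wells. Wild-type HepG2 cells are treated with test compounds for 16 hr at 37 C before CellTiter-Fluor addition and a 1-hr incubation.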

In test [6] the target is Nuclear receptor subfamily 1 group I member 2 (Homo sapiens) (UniProt O75469). As to the kind of experiment: Human pregnane X receptor (PXR) small molecule agonists, qHTS assay (AID 1346982). Also: nearly all actives have a fitted effect of over 35% in size. Also: potency is read from the fitted curve at half-maximal effect. In a few lines: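 Cells: HepG2 stably carrying PXR-Luc. Medium held 5% charcoal-stripped FBS. Compounds in DMSO added after 5 hr plating, incubated 24 hr, then luminescence quantified with ONE-Glo.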
Chain of Nuclear receptor subfamily 1 group I member 2 (Homo sapiens) (O75469 whole entry, looked up): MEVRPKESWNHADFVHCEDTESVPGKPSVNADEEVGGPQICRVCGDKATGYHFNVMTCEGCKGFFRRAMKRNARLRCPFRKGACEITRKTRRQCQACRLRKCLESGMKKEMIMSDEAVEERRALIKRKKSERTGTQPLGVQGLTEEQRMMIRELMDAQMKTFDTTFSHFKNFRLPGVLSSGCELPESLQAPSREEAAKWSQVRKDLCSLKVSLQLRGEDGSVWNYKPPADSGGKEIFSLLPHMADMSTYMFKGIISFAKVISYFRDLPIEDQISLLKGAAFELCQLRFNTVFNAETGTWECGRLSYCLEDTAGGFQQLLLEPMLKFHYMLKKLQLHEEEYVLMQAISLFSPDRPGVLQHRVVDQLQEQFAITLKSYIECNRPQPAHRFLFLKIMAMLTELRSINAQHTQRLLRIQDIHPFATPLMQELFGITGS

The target in test [7] is Acetylcholinesterase (Homo sapiens) (UniProt P22303). Description: Acetylcholinesterase (AChE) small molecule antagonists: colormetric cell-based qHTS assay (AID 1347395; calls by dose curve; also: nearly all actives have a fitted effect of over 30% in size). Put shortly:
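Endogenous AChE of human neuroblastoma SH-SY5Y cells was measured with an Ellman-type DTNB/acetylthiocholine mix. Compound pretreatment lasted 30 min at 37 C; substrate reaction ran 90 min at 37 C.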

Test [8] shares this target. Description: Acetylcholinesterase (AChE) small molecule antagonists: enzyme-based qHTS assay (AID 1347397; calls by dose curve; also: nearly all actives have a fitted effect of over 55% in size). Particulars: Potency: AChE enzyme activity inhibition. Put shortly: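 Colorimetric DTNB read-out of thiocholine released from acetylthiocholine by recombinant human AChE (50 mU/mL as dispensed). Compounds were preincubated 30 min at RT before substrate/DTNB addition, with a 10 min RT reaction.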

Test [9] shares this target. As to the kind of experiment: Acetylcholinesterase (AChE) small molecule antagonists: fluorescence cell-based qHTS assay (AID 1347398; calls by dose curve; also: nearly all actives have a fitted effect of over 50% in size). The following applies: Potency: AChE activity. Put shortly: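 SH-SY5Y, 2,000 cells/well, attached overnight; cmpd 30 min 37 C; acetylthiocholine/Thiolite Green cocktail 40 min RT; fluorescence Ex/Em 490/520 nm.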
For test [10] the target is unchanged. Description: Acetylcholinesterase (AChE) small molecule antagonists: enzyme-based qHTS assay with human liver microsomes (AID 1347399; calls by dose curve; also: nearly all actives have a fitted effect of over 60% in size). Particulars: Potency: qHTS inhibition. In a few lines: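 Recombinant human AChE (50 mU/mL in the enzyme mix) and human liver microsomes (0.25 mg/mL final) were preincubated with compound and NADPH (0.25 mg/mL final) for 30 min at 37 C. Acetylthiocholine/DTNB was then added; thiocholine was read colorimetrically after 10 min at room temperature.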

Test [11] has as its target Cytochrome P450 2D6 (Homo sapiens) (UniProt P10635). As to the kind of experiment: Cytochrome P450 Family 2 Subfamily D Member 6 (CYP2D6) small molecule antagonists: luciferase reporter qHTS assay (AID 1671196). Also: nearly all actives have a fitted effect of over 50% in size. Also: potency is read from the fitted curve at half-maximal effect. In a few lines: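 Enzyme and proluciferin substrate were first combined with test chemical for 10 min at room temperature. Adding NADPH regeneration solution started a 1 h reaction, stopped with luciferin detection reagent and read by luminescence 20 min later.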
In general terms: In a reporter assay the amount or activity of a reporter protein is the signal.

The target in test [12] is Cytochrome P450 2C19 (Homo sapiens) (UniProt P33261). Description: Cytochrome P450 Family 2 Subfamily C Member 19 (CYP2C19) small molecule antagonists: luciferase reporter qHTS assay (AID 1671197). Also: nearly all actives have a fitted effect of over 65% in size. Also: potency is read from the fitted curve at half-maximal effect. Put shortly:
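CYP2C19 P450-Glo, 1536-well qHTS. Cpd + enzyme/proluciferin substrate 10 min RT; + NADPH regen, 37C 1 h; stop with luciferin detection reagent, 20 min RT, luminescence (RLU). Pos ctrl ketoconazole.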

Test [13] deals with Cytochrome P450 2C9 (Homo sapiens) (UniProt P11712). As to the kind of experiment: Cytochrome P450 Family 2 Subfamily C Member 9 (CYP2C9) small molecule antagonists: luciferase reporter qHTS assay (AID 1671198). Also: nearly all actives have a fitted effect of over 50% in size. Also: potency is read from the fitted curve at half-maximal effect. Put shortly: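 P450-Glo proluciferin substrate with CYP2C9 enzyme; 10 min RT preincubation, then NADPH regeneration 1 h at 37C; luciferin detection reagent 20 min RT, luminescence in relative luminescence units.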
Chain of Cytochrome P450 2C9 (Homo sapiens) (P11712 whole entry, looked up): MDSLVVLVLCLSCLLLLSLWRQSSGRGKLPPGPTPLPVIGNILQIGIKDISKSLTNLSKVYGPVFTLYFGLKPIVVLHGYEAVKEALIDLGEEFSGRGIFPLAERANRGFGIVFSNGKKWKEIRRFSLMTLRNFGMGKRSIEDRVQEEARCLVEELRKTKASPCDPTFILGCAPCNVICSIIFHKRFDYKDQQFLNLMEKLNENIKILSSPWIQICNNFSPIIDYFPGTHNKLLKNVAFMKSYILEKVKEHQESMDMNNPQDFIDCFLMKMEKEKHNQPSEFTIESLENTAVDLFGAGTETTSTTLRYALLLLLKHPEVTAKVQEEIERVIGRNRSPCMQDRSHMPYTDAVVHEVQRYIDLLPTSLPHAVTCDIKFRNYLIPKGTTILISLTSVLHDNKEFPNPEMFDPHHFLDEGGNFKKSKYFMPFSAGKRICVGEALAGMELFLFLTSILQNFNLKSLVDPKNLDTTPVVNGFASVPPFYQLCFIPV

Test [14] concerns the target Cytochrome P450 1A2 (Homo sapiens) (UniProt P05177). As to the kind of experiment: Cytochrome P450 Family 1 Subfamily A Member 2 (CYP1A2) small molecule antagonists: luciferase reporter qHTS assay (AID 1671199). Also: nearly all actives have a fitted effect of over 50% in size. Also: potency is read from the fitted curve at half-maximal effect. Put shortly:
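Compounds were incubated with CYP1A2 and a luminogenic proluciferin substrate for 10 min at room temperature before the reaction was started with NADPH regeneration solution. After 1 h, detection reagent was added and light output, proportional to CYP activity, was recorded.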

For test [15], the target named is Voltage-gated inwardly rectifying potassium channel KCNH2 (Homo sapiens) (UniProt Q12809). As to the kind of experiment: Human Ether-a-go-go-Related Gene (hERG) channel small molecule antagonists: fluorescence cell-based qHTS assay (AID 1671200). Also: nearly all actives have a fitted effect of over 50% in size. Also: potency is read from the fitted curve at half-maximal effect. Put shortly:
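Quantitative HTS in hERG-U2OS cells: thallium entry through the channel reports activity, read as continuous 480/540 nm fluorescence over 2 min after stimulus addition.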
(In general: The hERG channel carries a current that helps repolarise heart muscle cells.)

The target of test [16] is Cytochrome P450 3A4 (Homo sapiens) (UniProt P08684). Description: Cytochrome P450 Family 3 Subfamily A Member 4 (CYP3A4) small molecule antagonists: luciferase reporter qHTS assay (AID 1671201). Also: nearly all actives have a fitted effect of over 50% in size. Also: potency is read from the fitted curve at half-maximal effect. Put shortly:
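Inhibition of CYP3A4 is measured as loss of light: the enzyme converts a proluciferin substrate to luciferin, detected luminescently. Reaction ran 1 h at room temperature with NADPH regeneration after a 10 min compound preincubation.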

Chain of Cytochrome P450 3A4 (Homo sapiens) (P08684 whole entry, looked up): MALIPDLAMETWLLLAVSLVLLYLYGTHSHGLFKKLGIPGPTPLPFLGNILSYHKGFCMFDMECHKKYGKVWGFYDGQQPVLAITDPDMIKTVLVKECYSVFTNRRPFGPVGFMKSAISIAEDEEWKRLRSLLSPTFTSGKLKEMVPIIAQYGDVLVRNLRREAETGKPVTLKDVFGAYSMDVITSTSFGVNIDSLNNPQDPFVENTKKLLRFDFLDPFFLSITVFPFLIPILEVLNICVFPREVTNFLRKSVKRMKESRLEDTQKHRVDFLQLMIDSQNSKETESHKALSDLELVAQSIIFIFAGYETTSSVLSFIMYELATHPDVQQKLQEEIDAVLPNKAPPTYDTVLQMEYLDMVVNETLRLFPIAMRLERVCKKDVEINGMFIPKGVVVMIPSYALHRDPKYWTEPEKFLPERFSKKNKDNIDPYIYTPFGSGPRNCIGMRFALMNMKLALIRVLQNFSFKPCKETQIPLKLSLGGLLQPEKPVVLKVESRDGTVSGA
Chain of Cytochrome P450 2C19 (Homo sapiens) (P33261 whole entry, looked up): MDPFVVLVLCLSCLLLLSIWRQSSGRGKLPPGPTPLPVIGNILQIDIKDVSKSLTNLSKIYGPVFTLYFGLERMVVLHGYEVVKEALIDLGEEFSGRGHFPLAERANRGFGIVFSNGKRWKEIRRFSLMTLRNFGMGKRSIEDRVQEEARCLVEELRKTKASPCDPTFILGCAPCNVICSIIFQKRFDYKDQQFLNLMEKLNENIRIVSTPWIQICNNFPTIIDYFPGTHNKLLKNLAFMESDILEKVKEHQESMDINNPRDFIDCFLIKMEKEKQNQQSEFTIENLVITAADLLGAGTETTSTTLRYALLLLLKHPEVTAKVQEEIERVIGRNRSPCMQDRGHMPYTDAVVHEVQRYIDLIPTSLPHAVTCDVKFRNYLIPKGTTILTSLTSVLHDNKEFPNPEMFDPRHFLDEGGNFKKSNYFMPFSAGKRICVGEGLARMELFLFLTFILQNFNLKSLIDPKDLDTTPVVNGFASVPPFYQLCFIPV
Chain of Acetylcholinesterase (Homo sapiens) (P22303 whole entry, looked up): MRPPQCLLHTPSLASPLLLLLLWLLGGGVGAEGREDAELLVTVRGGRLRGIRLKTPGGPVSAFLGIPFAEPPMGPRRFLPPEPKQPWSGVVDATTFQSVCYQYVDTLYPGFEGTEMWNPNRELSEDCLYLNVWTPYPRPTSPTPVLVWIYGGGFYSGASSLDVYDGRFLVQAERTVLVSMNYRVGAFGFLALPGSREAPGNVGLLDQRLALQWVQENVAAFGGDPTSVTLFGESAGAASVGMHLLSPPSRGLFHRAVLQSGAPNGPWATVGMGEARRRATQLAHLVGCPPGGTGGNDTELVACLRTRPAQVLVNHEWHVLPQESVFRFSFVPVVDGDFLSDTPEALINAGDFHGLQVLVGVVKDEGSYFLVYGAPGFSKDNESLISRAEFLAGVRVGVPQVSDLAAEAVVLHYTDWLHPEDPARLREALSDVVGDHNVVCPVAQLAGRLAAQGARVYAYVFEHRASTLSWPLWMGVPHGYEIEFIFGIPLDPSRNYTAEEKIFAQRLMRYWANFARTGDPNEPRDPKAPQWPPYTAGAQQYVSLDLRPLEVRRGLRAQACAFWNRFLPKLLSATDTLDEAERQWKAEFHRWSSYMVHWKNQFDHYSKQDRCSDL
Chain of Cytochrome P450 1A2 (Homo sapiens) (P05177 whole entry, looked up): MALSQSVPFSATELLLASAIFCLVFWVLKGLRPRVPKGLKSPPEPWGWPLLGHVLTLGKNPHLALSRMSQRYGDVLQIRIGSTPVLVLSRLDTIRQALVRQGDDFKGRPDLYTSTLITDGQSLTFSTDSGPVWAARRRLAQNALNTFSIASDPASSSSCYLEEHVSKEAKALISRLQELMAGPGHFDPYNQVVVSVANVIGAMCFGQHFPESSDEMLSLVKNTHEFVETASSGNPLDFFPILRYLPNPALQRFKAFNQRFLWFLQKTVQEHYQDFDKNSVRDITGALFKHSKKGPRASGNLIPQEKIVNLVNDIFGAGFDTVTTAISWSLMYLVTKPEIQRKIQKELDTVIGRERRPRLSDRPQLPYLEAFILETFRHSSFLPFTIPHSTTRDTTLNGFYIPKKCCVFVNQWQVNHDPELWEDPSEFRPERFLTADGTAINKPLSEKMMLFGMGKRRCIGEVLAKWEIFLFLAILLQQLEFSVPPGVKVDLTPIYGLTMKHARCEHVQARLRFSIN
Chain of Voltage-gated inwardly rectifying potassium channel KCNH2 (Homo sapiens) (Q12809 whole entry, looked up): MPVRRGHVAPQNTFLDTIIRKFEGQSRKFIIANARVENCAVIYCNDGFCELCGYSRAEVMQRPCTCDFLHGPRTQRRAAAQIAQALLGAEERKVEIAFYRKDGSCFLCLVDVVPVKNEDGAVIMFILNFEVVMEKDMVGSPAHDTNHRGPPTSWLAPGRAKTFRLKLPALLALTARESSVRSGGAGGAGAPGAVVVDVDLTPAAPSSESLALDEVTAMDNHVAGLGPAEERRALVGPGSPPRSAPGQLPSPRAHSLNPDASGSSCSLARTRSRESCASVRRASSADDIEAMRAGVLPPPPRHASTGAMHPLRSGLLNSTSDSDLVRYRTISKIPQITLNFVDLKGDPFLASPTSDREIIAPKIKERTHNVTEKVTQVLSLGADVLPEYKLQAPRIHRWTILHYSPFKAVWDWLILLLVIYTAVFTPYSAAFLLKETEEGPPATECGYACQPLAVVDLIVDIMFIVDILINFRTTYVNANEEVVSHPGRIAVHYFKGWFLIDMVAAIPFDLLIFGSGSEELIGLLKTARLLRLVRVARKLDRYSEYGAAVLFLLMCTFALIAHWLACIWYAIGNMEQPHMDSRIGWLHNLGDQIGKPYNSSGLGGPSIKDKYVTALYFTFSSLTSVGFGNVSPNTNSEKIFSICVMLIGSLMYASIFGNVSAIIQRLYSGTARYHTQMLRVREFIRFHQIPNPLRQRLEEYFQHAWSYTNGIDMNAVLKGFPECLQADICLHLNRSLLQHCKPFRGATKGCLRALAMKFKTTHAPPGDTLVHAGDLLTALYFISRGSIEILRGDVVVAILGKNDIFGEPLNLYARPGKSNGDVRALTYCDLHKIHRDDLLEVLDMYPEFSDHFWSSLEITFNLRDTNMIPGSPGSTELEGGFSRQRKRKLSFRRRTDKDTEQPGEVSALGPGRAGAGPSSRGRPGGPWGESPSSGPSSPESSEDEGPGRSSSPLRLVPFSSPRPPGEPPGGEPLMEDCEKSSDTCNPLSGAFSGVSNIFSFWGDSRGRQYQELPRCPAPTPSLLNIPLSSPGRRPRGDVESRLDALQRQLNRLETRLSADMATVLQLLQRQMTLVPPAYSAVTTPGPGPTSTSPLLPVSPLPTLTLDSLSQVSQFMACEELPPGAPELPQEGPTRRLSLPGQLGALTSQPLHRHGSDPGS
Chain of Cytochrome P450 2D6 (Homo sapiens) (P10635 whole entry, looked up): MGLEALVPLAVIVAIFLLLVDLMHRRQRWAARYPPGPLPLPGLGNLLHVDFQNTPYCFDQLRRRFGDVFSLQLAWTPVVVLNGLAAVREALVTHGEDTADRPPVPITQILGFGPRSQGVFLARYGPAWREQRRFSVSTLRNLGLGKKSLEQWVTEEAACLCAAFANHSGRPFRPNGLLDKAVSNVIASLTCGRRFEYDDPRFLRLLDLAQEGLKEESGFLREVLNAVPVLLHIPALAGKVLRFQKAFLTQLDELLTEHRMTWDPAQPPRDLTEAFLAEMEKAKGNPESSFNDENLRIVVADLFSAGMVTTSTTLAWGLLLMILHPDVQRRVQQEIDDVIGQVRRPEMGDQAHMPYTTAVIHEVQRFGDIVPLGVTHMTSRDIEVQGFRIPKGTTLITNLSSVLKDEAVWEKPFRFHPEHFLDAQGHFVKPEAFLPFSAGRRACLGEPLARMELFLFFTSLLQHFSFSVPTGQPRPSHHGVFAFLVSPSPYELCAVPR

`CCOC(=O)c1ccccc1N`: the Potency result in test [1], in test [2], in [3], in test [4], in [5] and in test [6] was “inactive” in each case. The Potency result in [7], in [8], in [9], in test [10], in test [11] and in [12] was “inactive” in each case. For the same molecule, the Potency result in test [13], in test [15] and in test [16] was “inactive” in each case. Further, the Potency in test [14] was 28.1 µM (active) and 31.7 µM (active).
Regarding `Clc1ccccc1-c1nnc(-c2ccccc2Cl)nn1`, the Potency result in [1], in test [2], in [4], in test [5], in test [7] and in test [8] was “inactive” each time. In addition, the Potency result in test [9], in test [10], in [11], in test [13], in test [15] and in test [16] was “inactive” throughout. For the same molecule, the Potency in test [3] was 54 µM (active) and inactive; in test [6], 54 µM (active) and inactive; in test [12] it was 31.4 µM (active) and 6.31 µM (active); in [14] it was 5.59 µM (active) and 7.08 µM (active).
As to `CC(O)CN(CC(C)O)CC(C)O` (stereo unspecified), the Potency entry in test [1], in test [2], in [3], in [4], in test [5] and in test [6] was “inactive” in each case. Moreover, the Potency result in test [7], in test [8], in test [9], in test [10], in test [11] and in [12] was “inactive” each time. Further, the Potency entry in [13], in test [14], in [15] and in test [16] was “inactive” throughout.
As for `[CH3][Sn]([Cl])([Cl])[Cl]`, the Potency entry in [1], in [2], in test [3], in [4], in test [5] and in test [6] was “inactive” in each case. Moreover, the Potency entry in test [7], in test [8], in [9], in [10], in [12] and in test [13] was “inactive” in each case. Also, the Potency result in test [14], in test [15] and in test [16] was “inactive” in each case. Further, in test [11], the Potency is 32.4 µM (active) and inactive.
As to `Clc1ccc(C(Cl)(Cl)Cl)cc1`, the Potency entry in test [1], in test [2], in test [3], in test [4], in [5] and in test [6] was “inactive” each time. The Potency entry in test [7], in test [8], in test [9], in test [10], in [11] and in test [13] was “inactive” throughout. Further, the Potency result in test [14], in test [15] and in test [16] was “inactive” each time. Further, the Potency entry in [12] was “inactive and 28.3 µM (active)”.
`CCC[CH2][Sn]([Cl])([CH2]CCC)[CH2]CCC`: the Potency in test [1] was 562 nM (active) and 433 nM (active); in test [2], 1.73 µM (active) and 2.73 µM (active); in test [3] it was 194 nM (active) and 344 nM (active); in [4], 274 nM (active) and 545 nM (active); in test [5], 1.94 µM (active) and 4.33 µM (active); in test [6], 487 nM (active) and inactive. The Potency in [11] was 634 nM (active) and 2 µM (active); in test [12] it was 2.01 µM (active) and 2.24 µM (active); in test [13] it was 14.2 µM (active) and 15.9 µM (active); in test [14] it was 40 µM (active); in [15], 12.3 µM (active) and 6.92 µM (active); in test [16] it was 15.9 µM (active) and 20 µM (active). For the same molecule, the Potency result in [7], in test [8], in test [9] and in test [10] was “inactive” throughout.
